Usually inhibition stands for the drop in the measured response relative to a control, in per cent.

The structures appear in SMILES notation. About 2,400 (0.69%) of roughly 350,000 compounds were called active. The sample holds actives, similar compounds and a random draw of the others, so the mix is not that of the screen. Cut-off read from the data, not from the text of the source: active = inhibition above about 41%; inconclusive = no clear call, values can overlap the other calls; inactive = below that.

Consider 47 compounds from PubChem BioAssay AID504558 (Broad Institute, 2011).

The nature of this assay: blockers of LMP1-induced NF-kB reporter signal – cell-based, luminescence, single point, primary screen (AID 504558).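 Note: 0% = neutral control wells and 100% = reference inhibitor control.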 The note with it: LMP1-induced NF-kappaB luciferase reporter cells, at 12.5 µM, hits give high values. (A reporter such as luciferase makes a cellular process visible.)
Regarding `Cc1cc2cc3n(c2nn1)N=C(Cl)CC3`, the inhibition was 3.98% (inactive).

`CC1=C(C(=O)N2CCOCC2)CC(CC(=O)NCC2CCCCC2)C(=O)N1Cc1ccc(F)cc1` (configuration not stated): the inhibition was -0.637% (inactive).

As to `CC(C)n1ncc2c(C(=O)N3CCN(Cc4cccs4)CC3)cc(C3CC3)nc21`, the inhibition was -5.29% (inactive).

Consider `Cc1cc(C)c2cc(C#N)c(N3CCNCC3)nc2c1`, for which the inhibition was -5.81% (inactive).

With `CC1=C(C(=O)N(C)C)CC(CC(=O)NCCc2ccccn2)C(=O)N1CCC1=CCCCC1` (configuration not stated), the inhibition was 1.75% (inactive).

On to `COc1ccc(-c2cc(C(=O)N/N=C/c3cccnc3)c3ccccc3n2)c(OC)c1`, for which the inhibition is 1.36% (inactive).

With `COc1ccc(C(=O)N/N=C(\C)CC(=O)Nc2ccc(Cl)cn2)cc1`, the inhibition was -1.25% (inactive).

On to `Cc1cccc(N(C(=O)Cn2nnc(-c3ccc(C)o3)n2)C(C(=O)NC2CCCC2)c2ccncc2)c1` (configuration not stated), for which the inhibition is 9.95% (inactive).

As for `O=C(NCCOc1ccccc1)c1ccccc1F`, the inhibition was -2.63% (inactive).

`O=C(Cc1ccccc1)NNC(=O)C1CCN(c2ncccn2)CC1`: the inhibition is -1.53% (inactive).

Regarding `Cc1cccc(NC(=O)C2CCCN2S(=O)(=O)c2ccc(F)cc2)c1C` (configuration not stated), the inhibition is -1.63% (inactive).

Take `CC[C@H]1CN2CCc3cc(OC)c(OC)cc3[C@@H]2C[C@@H]1C[C@H]1NCCc2cc(OC)c(OC)cc21`: the inhibition is 89.9% (active).

As for `CNC(=O)C[C@H]1C(=O)N(c2ccc(OC)cc2)C[C@@H]1Cc1ccccc1`, the inhibition is -2.06% (inactive).

On to `CCCCCCN1C[C@@H](O)[C@H](n2cc(COC(=O)c3ccccc3)nn2)C[C@@H]1c1ccc(Cl)cc1`, for which the inhibition was 1.86% (inactive).

Consider `O=C1CCCN2N=C(SCC(=O)Nc3ccc(Br)cc3)SC2=N1`, for which the inhibition was 46.9% (active).

On to `COc1cc(C(=O)OCCCN2CCOCC2)cc(OC)c1OC`, for which the inhibition is 1.26% (inactive).

With `O=C1CC[C@@H](C(=O)N2CSC[C@@H]2C(=O)Nc2ccc(C(F)(F)F)cc2)N1`, the inhibition is -8.12% (inactive).

As for `Cc1ccccc1-n1nc(C)c2cc(C(=O)NC3CC3)sc21`, the inhibition is 48.8% (active).

Consider `CCc1c(N=O)c(-c2ccccc2)n(O)[n+]1[O-]`, for which the inhibition was -1.78% (inactive).

Regarding `Cc1ccc(C(=O)Nc2sc(Cc3ccc4c(c3)OCO4)c(C)c2C(N)=O)cc1`, the inhibition was 81% (active).

For `COc1cccc(NC(=S)N(Cc2ccc(C)cc2)Cc2ccccn2)c1`, the inhibition is -9.16% (inactive).

With `COc1ccc(/C=C2\SC(=S)N(CCC(=O)N3CCOCC3)C2=O)cc1OC`, the inhibition was 9.24% (inactive).

As for `Cc1ccc(CCNC(=O)CN2C(=O)CSc3ccc(S(=O)(=O)N4CCOCC4)cc32)cc1`, the inhibition is -9.19% (inactive).

Consider `COc1ccc(NC(=O)C(NC(C)=O)C(=O)NCc2ccccc2Cl)cc1` (configuration not stated), for which the inhibition is -2.84% (inactive).

Turning to `COc1ccc(NC(=O)c2cc(=O)[nH]c3ccccc23)cc1S(=O)(=O)N1CCOCC1`, the inhibition was -9.47% (inactive).

As to `CCC(C)NC(=O)C1c2ccccc2C(=O)N1Cc1ccccc1` (configuration not stated), the inhibition was 30.9% (inactive).

For the compound `CCCCCCn1c(=O)n2n(c1=O)C[C@]1(OC(=O)NCc3ccc(OC)c(OC)c3)CN(S(=O)(=O)c3ccc(C)cc3)C[C@]1(O)C2`, the inhibition is -11.4% (inactive).

Regarding `CC(=O)Nc1ccc(C=Cc2ccc([N+](=O)[O-])cc2)cc1`, the inhibition is -20.1% (inactive).

Take `COc1ccc(CC(=O)Nc2sc(Cc3ccccc3)c(C)c2C(N)=O)cc1`: the inhibition is 0.44% (inactive).

For `O=C1c2ccccc2-c2ccccc2NC1O` (configuration not stated), the inhibition was 5.68% (inactive).

`O=C1c2ccccc2C(O)N1Cc1ccccc1` (configuration not stated): the inhibition is 49.7% (active).

Regarding `O=C(Nc1ccccc1Cl)/C(Cl)=C(\Cl)S(=O)c1ccccc1` (configuration not stated), the inhibition is 69.1% (active).

On to `CCOC(=O)c1cc(-c2sc(NC(=O)c3ccccc3)nc2C)n(-c2ccc(Br)cc2)n1`, for which the inhibition is -16.6% (inactive).

For the compound `CCc1ccccc1OCC(=O)Nc1nnc(C2CC2)s1`, the inhibition was -2.82% (inactive).

In the case of `COC(=O)[C@@]1(C)[C@H]2C(=O)N(Cc3ccccc3)C(=O)[C@H]2[C@H]2CN=C(SCC3CC3)N21`, the inhibition is -0.447% (inactive).

`COc1cc2ccccc2cc1C(=O)N1CCOCC1`: the inhibition is 25.1% (inactive).

As to `C=CCOc1cccc(C2C(C(=O)c3ccc(C)o3)=C(O)C(=O)N2CCN2CCOCC2)c1` (configuration not stated), the inhibition is 1.89% (inactive).

Take `CCOc1ccc(-c2cc(C(=O)N/N=C/c3ccc(O)cc3)c3ccccc3n2)cc1`: the inhibition is 58.2% (active).

For `CCOC(=O)C1CCN(C(=O)c2ccc3c(=O)n4nc(Nc5ccccc5CC)sc4nc3c2)CC1`, the inhibition was 0.7% (inactive).

Consider `COc1cc2ccccc2cc1C(=O)Nc1ccccc1C`, for which the inhibition is -76.9% (inactive).

With `O=C(O)C1=C(C(=O)O)C2CCC1C2`, the inhibition is -22.4% (inactive).

Take `COc1cccc(/C=C/c2ccc3ccccc3n2)c1OC(C)=O`: the inhibition was 56.9% (active).

For `CSCCC(NC(=O)c1ccco1)C(=O)Nc1cc(C)ccn1` (configuration not stated), the inhibition was -34.2% (inactive).

For `COc1cccc(/C=N/NC(=O)c2[nH]nc3c2CCc2ccccc2-3)c1O`, the inhibition is 69.4% (active).

As to `Cc1cc(N/N=C\c2ccc(Br)cc2)nc(-n2nc(C)cc2C)n1`, the inhibition was 47.1% (active).

In the case of `CCOC(=O)c1c(C)[nH]c(C)c1S(=O)(=O)NCCCc1ccco1`, the inhibition was -0.931% (inactive).

For `COc1ccccc1OCCCC(=O)Nc1ccc2c(c1)OCCO2`, the inhibition is -0.694% (inactive).
